Measurements: the supplement of paper PMC10849652
The full data set covers some 8,800 targets. This sample favours those with a hit. About 0.5% of all pairs of compound and target were hits. A number with no mark means an inactive call.

Experiments:
Assay in all cases: log2 fold change, soluble protein after heating vs DMSO (PISA); higher = thermal stabilisation; K562 lysate, 10 uM; active = over 0.2 and 3.5 SD of the protein, either way, in both replicates (recomputed)
[1] = compound: CN1CC[C@H](c2c(O)cc(O)c3c(=O)cc(-c4ccccc4Cl)oc23)[C@H](O)C1 [alvocidib]
Summary of the method: (§1)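 Quantification was by TMTpro 16plex LC-MS/MS with equalised channel sums, applied to the supernatant after 21,000xg for 90 min. Samples were crude K562 extract at 1 mg/mL protein in PBS pH 7.4 with 1 mM MgCl2, treated with 10 μM compound for 30 min, heated for 3 min across 48°C-58°C, pooled and brought to 0.5% NP-40 at 4°C. Values are log-two fold changes in thermal stability relative to solvent controls, from duplicates.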

[2] = compound: CN1CCc2c(c3ccccc3n2Cc2ccc(C(=O)NO)cc2)C1 [Tubastatin A]
Summary of the method: as §1

[3] = compound: CNC(=O)C1=CC=CC=C1NC2=NC(=NC=C2Cl)NC3=C(C=C(C=C3)N4CCOCC4)OC
Summary of the method: as §1

[4] = compound: CNC(=O)c1ccc(Nc2ncc(C(F)(F)F)c(NCc3nccnc3N(C)S(C)(=O)=O)n2)cc1 [defactinib]
Summary of the method: as §1

[5] = compound: CNc1nc(-c2ccc3c(N)n[nH]c3c2)cc(N2C[C@@H](C(=O)NC3CCCCC3)CC[C@H]2C)n1
Summary of the method: as §1

[6] = compound: COC(=O)N[C@@H](C)CNc1nccc(-c2cn(C(C)C)nc2-c2cc(Cl)cc(NS(C)(=O)=O)c2F)n1 [encorafenib]
Summary of the method: as §1

[7] = compound: COC(=O)[C@H](CCSC)NC(=O)C1=C(C=C(C=C1)NC[C@H](CS)N)C2=CC=CC=C2
Summary of the method: as §1

[8] = compound: COc1cc(Nc2ncc3c(n2)-c2ccc(Cl)cc2C(c2c(F)cccc2OC)=NC3)ccc1C(=O)O [alisertib]
Summary of the method: as §1

[9] = compound: COc1cc2nc(-c3cc(F)ccc3O)nc(N[C@@H]3CNC[C@H]3C(C)(C)O)c2cc1OC
Summary of the method: as §1

[10] = compound: COc1cc2ncnc(Nc3ccc(F)c(Cl)c3)c2cc1OCCCN1CCOCC1 [gefitinib]
Summary of the method: as §1

[11] = compound: CS(=O)(=O)CCNCc1ccc(-c2ccc3ncnc(Nc4ccc(OCc5cccc(F)c5)c(Cl)c4)c3c2)o1 [lapatinib]
Summary of the method: as §1

[12] = compound: CS(=O)(=O)N1CCN(Cc2cc3nc(-c4cccc5[nH]ncc45)nc(N4CCOCC4)c3s2)CC1 [pictilisib]
Summary of the method: as §1

[13] = compound: C[C@@H](Oc1cc(-c2cnn(C3CCNCC3)c2)cnc1N)c1c(Cl)ccc(F)c1Cl [crizotinib]
Summary of the method: as §1

[14] = compound: C[C@H](C1=CC=C(C=C1)C(=O)NC2=C3C=CNC3=NC=C2)N
Summary of the method: as §1

[15] = compound: C[C@H](Nc1ncnc2nc[nH]c12)c1cc2cccc(Cl)c2c(=O)n1-c1ccccc1 [duvelisib]
Summary of the method: as §1

[16] = compound: Cc1cc(Nc2cc(CN3CCOCC3)c3nc(C)c(Cc4ccc(Cl)cc4F)n3n2)n[nH]1 [gandotinib]
Summary of the method: as §1

[17] = compound: Cc1cc(Nc2cc(N3CCN(C)CC3)nc(Sc3ccc(NC(=O)C4CC4)cc3)n2)n[nH]1 [tozasertib]
Summary of the method: as §1

[18] = compound: Cc1ccc(-n2nc(C(C)(C)C)cc2NC(=O)Nc2ccc(OCCN3CCOCC3)c3ccccc23)cc1 [doramapimod]
Summary of the method: as §1

[19] = compound: Cc1ccc(NC(=O)c2ccc(CN3CC[C@H](N(C)C)C3)c(C(F)(F)F)c2)cc1Nc1nccc(-c2cncnc2)n1 [bafetinib]
Summary of the method: as §1

[20] = compound: Cc1cccc(CC(=O)N2CCc3c2ccc(-c2cn(C)c4ncnc(N)c24)c3F)n1
Summary of the method: as §1

UniProt Q9NR50, sequence (Q9NR50 whole entry, looked up): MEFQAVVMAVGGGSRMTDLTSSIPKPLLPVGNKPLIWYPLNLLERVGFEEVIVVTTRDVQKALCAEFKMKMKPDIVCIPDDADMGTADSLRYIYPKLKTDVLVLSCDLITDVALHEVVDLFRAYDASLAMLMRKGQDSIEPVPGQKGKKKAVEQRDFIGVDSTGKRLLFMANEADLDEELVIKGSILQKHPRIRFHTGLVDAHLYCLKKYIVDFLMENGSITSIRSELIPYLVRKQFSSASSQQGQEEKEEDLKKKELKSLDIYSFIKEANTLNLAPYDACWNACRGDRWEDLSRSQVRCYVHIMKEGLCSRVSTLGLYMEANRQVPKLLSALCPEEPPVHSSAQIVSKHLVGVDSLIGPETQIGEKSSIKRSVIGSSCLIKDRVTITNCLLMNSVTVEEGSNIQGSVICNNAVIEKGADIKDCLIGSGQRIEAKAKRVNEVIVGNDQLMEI
UniProt Q6PIJ6, sequence (Q6PIJ6 whole entry, looked up): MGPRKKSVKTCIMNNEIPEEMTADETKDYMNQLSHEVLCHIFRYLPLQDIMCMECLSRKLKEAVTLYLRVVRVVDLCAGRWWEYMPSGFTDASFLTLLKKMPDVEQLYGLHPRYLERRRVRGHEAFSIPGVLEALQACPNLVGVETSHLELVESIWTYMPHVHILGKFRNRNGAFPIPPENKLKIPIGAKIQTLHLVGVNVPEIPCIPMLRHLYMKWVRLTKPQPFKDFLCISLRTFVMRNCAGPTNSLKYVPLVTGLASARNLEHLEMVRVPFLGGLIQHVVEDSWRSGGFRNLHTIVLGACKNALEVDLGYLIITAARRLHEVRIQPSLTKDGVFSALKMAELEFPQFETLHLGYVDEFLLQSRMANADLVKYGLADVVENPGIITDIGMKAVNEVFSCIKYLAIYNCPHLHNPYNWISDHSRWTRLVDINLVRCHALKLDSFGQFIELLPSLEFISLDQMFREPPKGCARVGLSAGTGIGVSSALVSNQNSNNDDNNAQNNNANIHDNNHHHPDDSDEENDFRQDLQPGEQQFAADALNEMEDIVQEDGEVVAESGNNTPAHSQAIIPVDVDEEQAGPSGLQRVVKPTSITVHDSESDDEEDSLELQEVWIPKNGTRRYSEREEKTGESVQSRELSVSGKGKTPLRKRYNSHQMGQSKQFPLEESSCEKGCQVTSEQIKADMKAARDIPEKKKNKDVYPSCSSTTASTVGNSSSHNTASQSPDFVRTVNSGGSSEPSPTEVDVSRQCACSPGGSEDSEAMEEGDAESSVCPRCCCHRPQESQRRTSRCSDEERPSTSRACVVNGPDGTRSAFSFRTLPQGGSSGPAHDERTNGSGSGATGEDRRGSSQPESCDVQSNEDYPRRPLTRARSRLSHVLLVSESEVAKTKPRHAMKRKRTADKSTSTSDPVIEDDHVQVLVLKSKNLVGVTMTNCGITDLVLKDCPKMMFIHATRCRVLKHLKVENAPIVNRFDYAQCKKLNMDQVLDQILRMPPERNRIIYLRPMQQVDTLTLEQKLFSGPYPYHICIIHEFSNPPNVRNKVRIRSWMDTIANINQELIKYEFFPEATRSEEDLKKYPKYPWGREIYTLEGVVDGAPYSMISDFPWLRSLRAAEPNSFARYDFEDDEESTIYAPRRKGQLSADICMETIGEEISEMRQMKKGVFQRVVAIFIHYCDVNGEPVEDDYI
UniProt Q92538, sequence (Q92538 whole entry, looked up): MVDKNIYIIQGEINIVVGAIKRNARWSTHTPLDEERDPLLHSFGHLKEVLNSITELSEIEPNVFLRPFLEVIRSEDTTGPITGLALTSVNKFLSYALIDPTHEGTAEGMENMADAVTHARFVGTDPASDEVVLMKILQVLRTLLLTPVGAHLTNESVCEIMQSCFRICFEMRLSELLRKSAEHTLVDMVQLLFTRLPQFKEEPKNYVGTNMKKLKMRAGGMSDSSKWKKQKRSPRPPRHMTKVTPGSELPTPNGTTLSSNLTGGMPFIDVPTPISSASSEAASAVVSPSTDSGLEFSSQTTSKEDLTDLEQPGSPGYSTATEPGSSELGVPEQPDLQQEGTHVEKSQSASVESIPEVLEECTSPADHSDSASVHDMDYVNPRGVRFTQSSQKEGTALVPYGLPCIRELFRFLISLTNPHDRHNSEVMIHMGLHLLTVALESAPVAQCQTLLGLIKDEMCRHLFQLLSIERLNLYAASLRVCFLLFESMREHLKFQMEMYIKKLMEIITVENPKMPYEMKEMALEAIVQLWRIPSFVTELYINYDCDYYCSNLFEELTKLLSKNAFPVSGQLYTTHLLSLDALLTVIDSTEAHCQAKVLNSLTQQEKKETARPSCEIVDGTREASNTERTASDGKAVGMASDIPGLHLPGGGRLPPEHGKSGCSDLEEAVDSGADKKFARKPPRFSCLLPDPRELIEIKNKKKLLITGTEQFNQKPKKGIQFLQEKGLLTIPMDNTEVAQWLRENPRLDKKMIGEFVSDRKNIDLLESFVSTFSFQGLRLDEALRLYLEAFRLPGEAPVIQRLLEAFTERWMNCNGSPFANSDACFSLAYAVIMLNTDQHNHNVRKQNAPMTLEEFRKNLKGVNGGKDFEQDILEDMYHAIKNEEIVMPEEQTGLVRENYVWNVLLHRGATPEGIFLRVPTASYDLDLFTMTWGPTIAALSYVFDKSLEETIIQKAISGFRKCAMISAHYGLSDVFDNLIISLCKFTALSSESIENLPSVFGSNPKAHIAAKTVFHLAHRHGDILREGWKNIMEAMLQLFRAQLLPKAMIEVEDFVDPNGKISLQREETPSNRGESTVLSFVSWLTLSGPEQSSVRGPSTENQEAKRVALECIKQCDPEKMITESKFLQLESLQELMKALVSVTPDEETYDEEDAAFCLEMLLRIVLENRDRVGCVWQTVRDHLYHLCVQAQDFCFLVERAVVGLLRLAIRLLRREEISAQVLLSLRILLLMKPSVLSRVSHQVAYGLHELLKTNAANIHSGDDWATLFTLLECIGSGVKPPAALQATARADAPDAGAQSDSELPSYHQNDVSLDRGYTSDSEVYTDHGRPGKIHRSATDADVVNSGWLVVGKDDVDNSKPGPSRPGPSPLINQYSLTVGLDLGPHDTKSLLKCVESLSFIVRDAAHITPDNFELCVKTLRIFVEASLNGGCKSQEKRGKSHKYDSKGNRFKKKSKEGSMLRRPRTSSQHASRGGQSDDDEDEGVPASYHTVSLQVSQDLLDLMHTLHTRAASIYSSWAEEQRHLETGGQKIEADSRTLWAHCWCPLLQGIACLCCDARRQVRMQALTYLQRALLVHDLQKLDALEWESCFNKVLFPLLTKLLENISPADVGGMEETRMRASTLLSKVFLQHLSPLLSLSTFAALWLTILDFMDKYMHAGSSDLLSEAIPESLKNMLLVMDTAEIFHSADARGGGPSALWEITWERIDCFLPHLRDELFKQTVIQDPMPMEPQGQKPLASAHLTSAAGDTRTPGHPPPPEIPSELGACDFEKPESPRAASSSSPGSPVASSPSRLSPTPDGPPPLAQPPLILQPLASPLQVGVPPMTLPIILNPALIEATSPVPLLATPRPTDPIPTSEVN
UniProt P57772, sequence (P57772 whole entry, looked up): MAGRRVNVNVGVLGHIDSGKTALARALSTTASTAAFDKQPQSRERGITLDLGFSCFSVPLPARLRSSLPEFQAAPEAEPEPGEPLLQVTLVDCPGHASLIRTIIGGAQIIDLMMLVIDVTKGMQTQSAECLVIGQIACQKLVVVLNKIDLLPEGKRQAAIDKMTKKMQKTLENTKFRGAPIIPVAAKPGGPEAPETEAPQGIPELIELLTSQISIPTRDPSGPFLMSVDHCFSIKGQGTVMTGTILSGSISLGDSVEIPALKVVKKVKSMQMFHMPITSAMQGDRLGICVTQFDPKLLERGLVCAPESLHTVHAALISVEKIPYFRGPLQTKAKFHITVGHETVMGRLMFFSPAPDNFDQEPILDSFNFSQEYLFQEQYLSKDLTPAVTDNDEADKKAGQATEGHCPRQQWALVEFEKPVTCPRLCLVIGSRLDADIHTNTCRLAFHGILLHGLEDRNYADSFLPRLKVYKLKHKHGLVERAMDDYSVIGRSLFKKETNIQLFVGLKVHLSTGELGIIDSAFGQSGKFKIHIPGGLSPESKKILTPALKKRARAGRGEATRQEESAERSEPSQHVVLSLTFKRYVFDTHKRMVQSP
UniProt Q6P4F2, sequence (Q6P4F2 whole entry, looked up): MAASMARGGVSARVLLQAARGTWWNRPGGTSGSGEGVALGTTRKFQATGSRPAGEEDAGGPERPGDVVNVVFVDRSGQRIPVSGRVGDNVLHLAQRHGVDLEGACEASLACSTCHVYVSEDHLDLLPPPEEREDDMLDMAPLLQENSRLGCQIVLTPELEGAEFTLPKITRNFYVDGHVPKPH
UniProt Q92947, sequence (Q92947 whole entry, looked up): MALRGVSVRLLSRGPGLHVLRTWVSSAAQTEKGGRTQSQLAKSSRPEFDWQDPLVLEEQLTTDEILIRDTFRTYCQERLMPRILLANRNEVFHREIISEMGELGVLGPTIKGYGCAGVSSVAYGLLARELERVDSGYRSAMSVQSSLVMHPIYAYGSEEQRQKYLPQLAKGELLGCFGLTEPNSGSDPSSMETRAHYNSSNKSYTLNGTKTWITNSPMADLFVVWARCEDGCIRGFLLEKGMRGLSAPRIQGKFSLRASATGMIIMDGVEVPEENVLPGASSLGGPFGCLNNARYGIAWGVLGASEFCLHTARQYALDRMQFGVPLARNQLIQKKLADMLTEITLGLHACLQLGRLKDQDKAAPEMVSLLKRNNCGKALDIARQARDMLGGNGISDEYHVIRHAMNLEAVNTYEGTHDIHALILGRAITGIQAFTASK

Target | log2 fold change [1] | log2 fold change [2] | log2 fold change [3] | log2 fold change [4] | log2 fold change [5] | log2 fold change [6] | log2 fold change [7] | log2 fold change [8] | log2 fold change [9] | log2 fold change [10] | log2 fold change [11] | log2 fold change [12] | log2 fold change [13] | log2 fold change [14] | log2 fold change [15] | log2 fold change [16] | log2 fold change [17] | log2 fold change [18] | log2 fold change [19] | log2 fold change [20]
EIF2B3 (UniProt Q9NR50) | 0.071 | -0.103 | -0.009 | 0.008 | -0.012 | -0.007 | 0.057 | -0.016 | -0.007 | -0.041 | -0.007 | -0.021 | -0.061 | 0.234 (active) | 0.016 | -0.115 | -0.035 | 0.012 | -0.024 | -0.047
GCDH (UniProt Q92947) | 0.018 | -0.069 | -0.049 | 0.004 | 0.057 | -0.049 | 0.159 | 0.049 | 0.006 | -0.004 | 0.016 | 0.012 | -0.017 | 0.013 | 0.19 | -0.005 | 0.007 | -0.026 | 0.047 | -0.004
FDX2 (UniProt Q6P4F2) | -0.016 | 0.093 | -0.001 | -0.017 | -0.478 | -0.33 | -0.313 | 0.07 | -0.021 | -0.041 | 0.047 | -0.169 | 0.057 | -0.142 | 0.188 | 0.014 | -0.15 | 0.014 | 0 | 0.112
EEFSEC (UniProt P57772) | -0.008 | -0.157 | 0.019 | 0.036 | -0.017 | 0.018 | 0.098 | 0.019 | 0 | -0.012 | -0.019 | 0.008 | -0.042 | -0.043 | 0.031 | -0.023 | 0.024 | 0.022 | -0.079 | 0.041
FBXO38 (UniProt Q6PIJ6) | -0.008 | -0.043 | -0.616 (active) | 0.019 | 0.01 | -0.004 | -0.038 | -0.015 | -0.062 | 0.056 | 0.039 | -0.052 | 0.038 | 0.018 | 0.01 | -0.037 | 0.119 | 0.05 | -0.316 | -0.016
GIGYF2 (UniProt Q6Y7W6) | -0.028 | -0.164 | 0.052 | 0.017 | 0.019 | 0.092 | -0.063 | 0.028 | 0.013 | 0.005 | 0.013 | 0.057 | 0.024 | 0.03 | -0.033 | 0.05 | -0.006 | -0.086 | -0.043 | -0.009
GBF1 (UniProt Q92538) | 0 | -0.041 | 0.032 | 0.007 | 0.004 | 0.036 | -0.031 | 0.002 | -0.008 | -0.03 | -0.015 | -0.023 | -0.064 | -0.026 | -0.002 | -0.108 | 0.014 | -0.006 | -0.043 | 0.049
ESYT2 (UniProt H7BXI1) | 0.02 | 0.038 | -0.02 | 0.001 | -0.072 | 0.053 | -0.1 | -0.003 | 0.029 | -0.006 | -0.008 | 0.01 | -0.039 | 0.089 | 0.018 | -0.073 | 0.063 | 0.018 | -0.115 | 0.002
